Experimental data from PubChem BioAssay (NCI).
Compounds without any hit were thinned out: in the full panel of roughly 83,000, 20% have a hit.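 Assay: single dose, 48 h. Readout: percent growth (0 = no net growth; negative = cell death). Active: <10.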 Active and inactive are the calls of the source.

Experiments:
Experiment in all cases: NCI-60 one-dose screen, 48 h (100 = growth as untreated, 0 = no growth, -100 = all killed)
Conditions in all cases: 10 µM unless noted
SR leukemia = test system: SR leukemia
RPMI-8226 leukemia = test system: RPMI-8226 leukemia
OVCAR-8 ovarian = test system: OVCAR-8 ovarian
OVCAR-5 ovarian = test system: OVCAR-5 ovarian
OVCAR-4 ovarian = test system: OVCAR-4 ovarian
SK-OV-3 ovarian = test system: SK-OV-3 ovarian
IGROV1 ovarian = test system: IGROV1 ovarian
OVCAR-3 ovarian = test system: OVCAR-3 ovarian
HS 578T breast = test system: HS 578T breast
NCI/ADR-RES ovarian = test system: NCI/ADR-RES ovarian
T-47D breast = test system: T-47D breast
BT-549 breast = test system: BT-549 breast
MDA-MB-435 melanoma = test system: MDA-MB-435 melanoma
MCF7 breast = test system: MCF7 breast
HCT-116 colon = test system: HCT-116 colon
HCC-2998 colon = test system: HCC-2998 colon
KM12 colon = test system: KM12 colon

Measured: growth

CC(=O)OCC(=O)O[C@@H]1C[C@]2(C(C)C)O[C@@]1(C)[C@@H]1CC[C@@H](C)[C@H]1[C@@H]2OC(=O)/C=C/c1ccccc1
inactive: SR leukemia 78.4% | RPMI-8226 leukemia 73.7% | OVCAR-8 ovarian 25% | OVCAR-5 ovarian 99.8% | OVCAR-4 ovarian 87.9% | SK-OV-3 ovarian 87.7% | IGROV1 ovarian 106% | OVCAR-3 ovarian 90.9% | NCI/ADR-RES ovarian 21.7% | T-47D breast 48.6% | MDA-MB-435 melanoma 95% | MCF7 breast 77.8% | HCT-116 colon 81.5% | HCC-2998 colon 101% | KM12 colon 90.2%
active: HS 578T breast -18% | BT-549 breast 2.51%

Cn1ccnc1C(=O)/C=C/c1ccc(CC(=O)Nc2cc(F)c(F)c(F)c2)cc1
active: RPMI-8226 leukemia 4.01% | OVCAR-8 ovarian -3.42% | OVCAR-3 ovarian -33.9% | NCI/ADR-RES ovarian -29.8% | HCT-116 colon 5.93% | HCC-2998 colon 4.93% | KM12 colon 9.05%
inactive: SR leukemia 12.1% | OVCAR-5 ovarian 17.9% | OVCAR-4 ovarian 41.7% | SK-OV-3 ovarian 85.2% | IGROV1 ovarian 29% | HS 578T breast 13% | T-47D breast 29.2% | BT-549 breast 16.3% | MDA-MB-435 melanoma 19.2% | MCF7 breast 10.7%

COc1cccc(-c2cc(-c3ccc(Nc4nc(Nc5ccc(Cl)cc5)nc(Nc5ccc(Cl)cc5)n4)cc3)nc(N)c2C#N)c1
active: SR leukemia -6.27% | RPMI-8226 leukemia -55.8% | OVCAR-3 ovarian -52.7% | T-47D breast -30.3% | BT-549 breast -30.1% | MDA-MB-435 melanoma -5.12% | HCT-116 colon 6.35% | HCC-2998 colon -29.9%
inactive: OVCAR-8 ovarian 48.9% | OVCAR-5 ovarian 82.2% | OVCAR-4 ovarian 23.6% | SK-OV-3 ovarian 122% | IGROV1 ovarian 10.1% | HS 578T breast 14.1% | NCI/ADR-RES ovarian 73.3% | MCF7 breast 28.5% | KM12 colon 46.7%
